{
  "source": "the supplement of paper PMC4466140",
  "data": [
    {"target": "SpBzz1-D2", "assay": "SPOT peptide array binding signal intensity (averaged, normalized) (arbitrary units (background-subtracted, floor 0; scale differs between SH3 domains)); higher = stronger binding of the SH3 domain to the peptide", "how_it_was_run": "(§1)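 GST-fused SH3 domains, from four yeast species, were produced in E. coli BL21(DE3) and captured on glutathione Sepharose. Membranes of cellulose carrying synthetic 15-mer peptides, in which cysteines had been replaced by serines, were exposed to each domain at 10 μg/ml overnight at 4°C in TBS-based blocking buffer. After anti-GST antibody, an HRP anti-mouse secondary and luminol, spots were imaged and quantified using Genespotter. Binding signal is normalized and background-subtracted spot intensity, averaged over replicates, in arbitrary units that differ between domains.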", "values": [
      {"binder": "TPEIPPPLPPKIMVH", "SPOT peptide array binding signal intensity": "≤ 0"}
    ]},
    {"target": "SpCyk3", "assay": "SPOT peptide array binding signal intensity (averaged, normalized) (arbitrary units (background-subtracted, floor 0; scale differs between SH3 domains)); higher = stronger binding of the SH3 domain to the peptide", "how_it_was_run": "as §1", "values": [
      {"binder": "TPEIPPPLPPKIMVH", "SPOT peptide array binding signal intensity": "≤ 0"}
    ]},
    {"target": "SpHof1", "assay": "SPOT peptide array binding signal intensity (averaged, normalized) (arbitrary units (background-subtracted, floor 0; scale differs between SH3 domains)); higher = stronger binding of the SH3 domain to the peptide", "how_it_was_run": "as §1", "values": [
      {"binder": "TPEIPPPLPPKIMVH", "SPOT peptide array binding signal intensity": "≤ 0"}
    ]},
    {"target": "SpHof1-2", "assay": "SPOT peptide array binding signal intensity (averaged, normalized) (arbitrary units (background-subtracted, floor 0; scale differs between SH3 domains)); higher = stronger binding of the SH3 domain to the peptide", "how_it_was_run": "as §1", "values": [
      {"binder": "TPEIPPPLPPKIMVH", "SPOT peptide array binding signal intensity": 0.5}
    ]},
    {"target": "SpHof1-3", "assay": "SPOT peptide array binding signal intensity (averaged, normalized) (arbitrary units (background-subtracted, floor 0; scale differs between SH3 domains)); higher = stronger binding of the SH3 domain to the peptide", "how_it_was_run": "as §1", "values": [
      {"binder": "TPEIPPPLPPKIMVH", "SPOT peptide array binding signal intensity": "≤ 0"}
    ]},
    {"target": "SpHse1", "assay": "SPOT peptide array binding signal intensity (averaged, normalized) (arbitrary units (background-subtracted, floor 0; scale differs between SH3 domains)); higher = stronger binding of the SH3 domain to the peptide", "how_it_was_run": "as §1", "values": [
      {"binder": "TPEIPPPLPPKIMVH", "SPOT peptide array binding signal intensity": 148}
    ]},
    {"target": "SpLsb1", "assay": "SPOT peptide array binding signal intensity (averaged, normalized) (arbitrary units (background-subtracted, floor 0; scale differs between SH3 domains)); higher = stronger binding of the SH3 domain to the peptide", "how_it_was_run": "as §1", "values": [
      {"binder": "TPEIPPPLPPKIMVH", "SPOT peptide array binding signal intensity": 463}
    ]},
    {"target": "SpLsb4", "assay": "SPOT peptide array binding signal intensity (averaged, normalized) (arbitrary units (background-subtracted, floor 0; scale differs between SH3 domains)); higher = stronger binding of the SH3 domain to the peptide", "how_it_was_run": "as §1", "values": [
      {"binder": "TPEIPPPLPPKIMVH", "SPOT peptide array binding signal intensity": 852}
    ]},
    {"target": "SpMyo1", "assay": "SPOT peptide array binding signal intensity (averaged, normalized) (arbitrary units (background-subtracted, floor 0; scale differs between SH3 domains)); higher = stronger binding of the SH3 domain to the peptide", "how_it_was_run": "as §1", "values": [
      {"binder": "TPEIPPPLPPKIMVH", "SPOT peptide array binding signal intensity": 723}
    ]},
    {"target": "SpNbp2", "assay": "SPOT peptide array binding signal intensity (averaged, normalized) (arbitrary units (background-subtracted, floor 0; scale differs between SH3 domains)); higher = stronger binding of the SH3 domain to the peptide", "how_it_was_run": "as §1", "values": [
      {"binder": "TPEIPPPLPPKIMVH", "SPOT peptide array binding signal intensity": "≤ 0"}
    ]},
    {"target": "SpPex13", "assay": "SPOT peptide array binding signal intensity (averaged, normalized) (arbitrary units (background-subtracted, floor 0; scale differs between SH3 domains)); higher = stronger binding of the SH3 domain to the peptide", "how_it_was_run": "as §1", "values": [
      {"binder": "TPEIPPPLPPKIMVH", "SPOT peptide array binding signal intensity": 9}
    ]},
    {"target": "SpRvs167", "assay": "SPOT peptide array binding signal intensity (averaged, normalized) (arbitrary units (background-subtracted, floor 0; scale differs between SH3 domains)); higher = stronger binding of the SH3 domain to the peptide", "how_it_was_run": "as §1", "values": [
      {"binder": "TPEIPPPLPPKIMVH", "SPOT peptide array binding signal intensity": 1520}
    ]},
    {"target": "SpSla1-D1-D2", "assay": "SPOT peptide array binding signal intensity (averaged, normalized) (arbitrary units (background-subtracted, floor 0; scale differs between SH3 domains)); higher = stronger binding of the SH3 domain to the peptide", "how_it_was_run": "as §1", "values": [
      {"binder": "TPEIPPPLPPKIMVH", "SPOT peptide array binding signal intensity": "≤ 0"}
    ]},
    {"target": "SpSla1-D3", "assay": "SPOT peptide array binding signal intensity (averaged, normalized) (arbitrary units (background-subtracted, floor 0; scale differs between SH3 domains)); higher = stronger binding of the SH3 domain to the peptide", "how_it_was_run": "as §1", "values": [
      {"binder": "TPEIPPPLPPKIMVH", "SPOT peptide array binding signal intensity": "≤ 0"}
    ]}
  ]
}
